Active and inactive are the calls of the source. Unless noted, how the calls were made is not given here.

Among the data in PubChem BioAssay are z-score and composite z-score values, retold here.

Test [1] can be described thus: HepG2 liver cancer cell viability effects, profiling panel, resazurin fluorescence, 24 h, PK04 Diversity Set (AID 1172). Further: test concentration not given here. Particulars: higher = more signal. For orientation: The colour change of resazurin is a common sign of viable cells or microbes.
The nature of test [2]: basal S. cerevisiae growth modulation, no modifier, primary screen, OD600, strain BY4716, 24 h, basal condition (AID 1173). The conditions noted are these: OD600, 24 h, higher = more signal, called active from +8 up or from −8 down.
A short description of test [3]: MM1S myeloma cell viability, profiling panel, resazurin fluorescence, basal, 24 h, PK04 Diversity Set (AID 1174).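 Further: MM1S multiple myeloma cell line; test concentration not given here.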 The conditions noted are these: higher = more signal, called active from +8 up or from −8 down.
In test [4] the target is Dihydroorotate dehydrogenase (quinone), mitochondrial (Plasmodium falciparum (isolate 3D7)) (UniProt Q08210). Put plainly: PfDHODH enzyme inhibitors, primary screen, biochemical, C-terminal His tag, absorbance 600 nm (AID 1175).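 Further: recombinant parasite enzyme with a five histidine tag at its C terminus; test concentration not given here.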 Particulars: DCIP absorbance 600 nm, higher = more signal, called active from +8 up or from −8 down.
Sequence of Dihydroorotate dehydrogenase (quinone), mitochondrial (Plasmodium falciparum (isolate 3D7)) (Q08210 whole entry, looked up): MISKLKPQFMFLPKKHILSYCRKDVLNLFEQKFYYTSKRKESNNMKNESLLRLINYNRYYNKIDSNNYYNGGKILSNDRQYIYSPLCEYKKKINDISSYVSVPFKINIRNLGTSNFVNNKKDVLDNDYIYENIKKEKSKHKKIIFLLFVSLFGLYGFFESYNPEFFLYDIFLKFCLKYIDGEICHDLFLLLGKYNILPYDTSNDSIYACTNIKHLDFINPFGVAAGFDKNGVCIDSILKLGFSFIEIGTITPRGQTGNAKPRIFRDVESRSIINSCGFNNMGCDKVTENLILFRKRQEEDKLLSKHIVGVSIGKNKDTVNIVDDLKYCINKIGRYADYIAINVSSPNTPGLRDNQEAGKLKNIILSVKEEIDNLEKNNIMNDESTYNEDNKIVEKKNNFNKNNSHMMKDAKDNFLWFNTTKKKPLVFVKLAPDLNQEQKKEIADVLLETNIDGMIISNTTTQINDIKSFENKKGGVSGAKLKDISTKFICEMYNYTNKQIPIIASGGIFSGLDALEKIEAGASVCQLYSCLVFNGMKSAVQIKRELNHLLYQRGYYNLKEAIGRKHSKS
Test [5] is described as follows: P. aeruginosa biofilm formation inhibitors, primary screen, strain PAO1, LB-PBS medium, absorbance 600 nm (AID 1176). Further: test concentration not given here. The conditions noted are these: P. aeruginosa PAO1 growth/biofilm, A600, 12 h; higher = more signal.
The nature of test [6]: S. cerevisiae RM11-1a growth modifiers, primary screen, strain RM11-1a, OD600, basal, 24 h (AID 1177).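 Further: cultures grown under basal conditions with no added stressor; test concentration not given here.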 Particulars: OD600, 24 h, higher = more signal, called active from +8 up or from −8 down.
Test [7] is described as follows: E. coli acrAB mutant growth effects, primary screen, E. coli filamentation inducers, strain DRC39, OD650, 24 h (AID 1178).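 Further: growth measured as culture turbidity by optical density at 650 nm; test concentration not given here.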 Particulars: higher = more signal, called active from +8 up or from −8 down.
Test [8] can be described thus: E. coli acrAB mutant growth effects, primary screen, E. coli filamentation inducers, strain DRC39, OD650, 48 h (AID 1179).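 Further: screen aims at cell division blockers that make cells filament.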 Particulars: E. coli DRC39 delta-acrAB growth, higher = more signal, called active from +8 up or from −8 down.
Test [9] is described as follows: RPMI8226 myeloma cell viability, profiling panel, resazurin fluorescence, basal, 24 h, PK04 Diversity Set (AID 1180).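 Further: RPMI8826 multiple myeloma cell line at 5000 cells per well; test concentration not given here.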 Particulars: higher = more signal.
For test [10], the target named is E3 ubiquitin-protein ligase XIAP (Homo sapiens) (UniProt P98170). Put plainly: XIAP binders, primary screen, biophysical, small-molecule microarray, fluorescence 635 nm (AID 1181).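 Further: score merges 667 nm emission and signal to noise over triplicate slides.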 The conditions noted are these: small-molecule microarray binding, higher = more signal.
Sequence of E3 ubiquitin-protein ligase XIAP (Homo sapiens) (P98170 whole entry, looked up): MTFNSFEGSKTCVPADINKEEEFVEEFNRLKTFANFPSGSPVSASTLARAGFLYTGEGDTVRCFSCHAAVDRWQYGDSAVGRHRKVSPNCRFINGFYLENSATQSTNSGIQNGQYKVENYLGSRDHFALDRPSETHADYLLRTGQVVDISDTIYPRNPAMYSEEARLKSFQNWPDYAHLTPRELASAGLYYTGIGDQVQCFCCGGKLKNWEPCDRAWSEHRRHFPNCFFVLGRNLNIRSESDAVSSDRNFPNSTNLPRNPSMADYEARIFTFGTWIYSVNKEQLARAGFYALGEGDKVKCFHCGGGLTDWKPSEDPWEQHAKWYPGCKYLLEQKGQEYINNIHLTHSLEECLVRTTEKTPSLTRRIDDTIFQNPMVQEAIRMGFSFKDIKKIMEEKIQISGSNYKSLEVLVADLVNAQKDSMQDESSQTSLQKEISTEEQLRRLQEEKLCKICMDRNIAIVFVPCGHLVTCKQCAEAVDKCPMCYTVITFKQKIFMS

`N[C@@H](Cc1ccccc1)Cn1cc(-c2ccccc2)nn1`: the z-score in [1] was -0.473; in test [2], -2.26 (inactive); in [3] it was -0.29 (inactive); in test [5], 0.444 (inactive); in test [6] it was -0.519 (inactive); in [7] it was 0.405 (inactive). Further, the z-score in test [8] was -0.679 (inactive); in test [9] it was -0.587. Also, the composite z-score is 1.11 (inactive) in test [4] and -0.377 in test [10].

As to `O=C1N(CCS(=O)(=O)c2ccccc2)Cc2ccccc2C[C@]12N=C(c1ccc(OCCCO)cc1)O[C@@H]2c1ccccc1`, the z-score in test [1] is -1.08; in test [2], 1.07 (inactive); in [3], -2.68 (inactive); in test [5] it was 0.0658 (inactive); in test [6] it was 1.52 (inactive); in [7], -0.0937 (inactive). For the same compound, the z-score is 1.28 (inactive) in test [8] and -1.99 in test [9]. For the same compound, the composite z-score in [4] is -1.48 (inactive); in test [10], 0.0191.

As for `CCCCC=C[C@@H](NC(=O)c1ccc(C(=O)OC)cc1)c1ccccc1`, the z-score is 2.26 in [1]; 0.399 (inactive) in test [2]; 1.13 (inactive) in [3]; -0.567 (inactive) in test [5]; 1.18 (inactive) in [6]; -0.0227 (inactive) in test [7]. Further, the z-score in test [8] was 0.623 (inactive); in test [9], 3.78. Moreover, the composite z-score in test [4] was -0.543 (inactive); in test [10] it was -0.145.

For `C#CCN(C(/C=C/c1ccccc1)CO)C(C(=O)O)c1ccccc1` (stereo not given), the z-score in test [1] was -0.589; in test [2] it was -2.64 (inactive); in test [3], 0.274 (inactive); in [5] it was -0.565 (inactive); in test [6], -0.643 (inactive); in test [7], 1.6 (inactive). Besides, the z-score in test [8] was -0.198 (inactive); in test [9], -0.0777. For the same compound, the figures for the composite z-score in test [4] and in [10] were -3.17 (inactive) and -0.175, respectively.

Take `CCC[C@@H]1C=C(C(=O)O)[C@H](c2ccc(C)cc2)N1S(=O)(=O)c1ccc(C)cc1`: the z-score is -0.795 in [1]; 0.0188 (inactive) in test [2]; -0.522 (inactive) in test [3]; 0.89 (inactive) in [5]; -0.213 (inactive) in test [6]; -0.591 (inactive) in test [7]. Besides, the results for the z-score in [8] and in [9] were 0.0595 (inactive) and -2.01, respectively. For the same compound, the composite z-score in test [4] is -0.0451 (inactive); in [10], 0.22.

Regarding `COc1ccc(C(O)C2C=CC3C(=O)N(C)C(=O)C3N2Nc2ccccc2)cc1OCc1ccccc1` (stereo not given), the z-score in [1] is 0.043; in test [2] it was -12.9 (active); in [3], -0.157 (inactive); in [5], 1.03 (inactive); in test [6] it was 1.17 (inactive); in test [7] it was -1.02 (inactive). Further, the z-score in [8] was -1.05 (inactive); in test [9], -0.543. The composite z-score in test [4] was 0.669 (inactive); in test [10], 0.209.

As to `O=C1O[C@H](c2ccccc2)[C@H](c2ccccc2)N2[C@H]1[C@@H](C(=O)NC[C@H](O)c1ccccc1)[C@]1(C(=O)Nc3ccc(C#CCCO)cc31)[C@H]2c1ccc(O)cc1`, the z-score in test [1] was -0.0297; in test [2], 0.047 (inactive); in test [3] it was -0.0226 (inactive); in test [5], 0.432 (inactive); in test [6], 0.117 (inactive); in test [7] it was -0.568 (inactive). For the same compound, the figures for the z-score in test [8] and in test [9] were -0.982 (inactive) and -0.186, respectively. Moreover, the results for the composite z-score in test [4] and in test [10] were -1.4 (inactive) and 0.133, respectively.

For `COCCCNC(=O)[C@@]1(CCC(=O)OC(C)(C)C)N=C(c2ccc(OCCCO)cc2)O[C@H]1c1ccccc1CN=[N+]=[N-]`, the z-score is 0.495 in test [1]; -0.78 (inactive) in test [2]; -0.0488 (inactive) in test [3]; -0.167 (inactive) in test [5]; 0.424 (inactive) in test [6]; 0.481 (inactive) in test [7]. Further, the z-score in [8] is -0.28 (inactive); in test [9], 0.423. For the same compound, the composite z-score in test [4] is -0.256 (inactive); in test [10], -0.212.

Turning to `CC(C)C(O)C1C=CC2C(=O)N(c3ccccc3)C(=O)C2N1Nc1ccc(C#N)cc1` (stereo not given), the z-score in [1] is -1.45; in [2], -2.14 (inactive); in test [3], -1.66 (inactive); in test [5], 1.11 (inactive); in test [6] it was -0.0111 (inactive); in test [7] it was -0.718 (inactive). Also, the z-score in test [8] is 0.0323 (inactive); in test [9], -0.47. In addition, the composite z-score in test [4] is -1.02 (inactive); in [10] it was 0.0073.

In the case of `O=C1OCCC/C=C\[C@H]2OC34C=CCN(Cn5nnc6ccccc65)C(=O)[C@H]3N(CCCCCO)C(=O)[C@@H]4C12` (stereo not given in full), the z-score in test [1] is 0.502; in test [2] it was -0.419 (inactive); in test [3], 0.812 (inactive); in [5] it was 0.193 (inactive); in test [6], -0.564 (inactive); in test [7], 0.376 (inactive). In addition, the z-score in test [8] is -0.0083 (inactive); in test [9], 0.692. The composite z-score in test [4] is -1.01 (inactive); in test [10], 0.178.

With `CC(C)=CCCC(C)=CC(O)C1C=CC2C(=O)N(c3ccccc3)C(=O)C2N1Nc1ccccc1` (stereo not given), the z-score was -1.4 in test [1]; -1.66 (inactive) in test [2]; -1.49 (inactive) in test [3]; 1.32 (inactive) in [5]; 0.42 (inactive) in [6]; -0.994 (inactive) in test [7]. Also, the z-score is -0.927 (inactive) in test [8] and -1.56 in test [9]. For the same compound, the composite z-score is 0.0928 (inactive) in [4] and 0.0655 in [10].

As to `C[N+](C)(C)CCCCCCNC(=O)[C@H]1C[C@H]2C(=O)N3CCC[C@H]3C(=O)N2[C@H]1c1ccc(O)cc1`, the z-score in test [1] is 0.202; in test [2], -0.652 (inactive); in [3] it was 0.488 (inactive); in [5] it was 2.48 (inactive); in [6], -0.201 (inactive); in test [7] it was -0.834 (inactive). For the same compound, the results for the z-score in test [8] and in [9] were -1.15 (inactive) and -0.603, respectively. Also, the composite z-score in [4] was -2.18 (inactive); in [10], 0.127.

For the compound `CC(C)c1ccc(NN2C(C(O)c3ccc(N(C)C)cc3)C=CC3C(=O)N(c4ccccc4)C(=O)C32)cc1` (stereo not given), the z-score was 0.0387 in test [1]; 0.254 (inactive) in test [2]; -0.683 (inactive) in [3]; 0.53 (inactive) in test [5]; 0.25 (inactive) in [6]; -0.172 (inactive) in test [7]. The z-score in test [8] was 0.766 (inactive); in [9], 0.203. The composite z-score in [4] was 0.421 (inactive); in test [10], 0.391.
